About 7,900 targets were measured; listed, in parts, are those with a hit and a random draw of the rest. About 0.6% of all pairs of compound and target were hits. Unmarked numbers belong to inactive results.
Legend:
Experiment in all cases: log2 fold change, soluble protein after heating vs DMSO (PISA); higher = thermal stabilisation; K562 cells, 10 uM, 30 min; active = over 0.2 and 3.5 SD of the protein, either way, in both replicates (recomputed)
[1] = compound: NC(=O)Nc1cc(-c2cccc(F)c2)sc1C(=O)N[C@H]1CCCNC1
Method in brief: (§1)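 Quantification of soluble protein used TMTpro 16plex LC-MS/MS, with channel sums equalised. Samples were the supernatant after 21,000xg for 90 min of pooled aliquots from K562 cells (2×10^6 cells/mL) treated with 10 μM compound for 30 min, heated for 3 min over 48°C-58°C, and extracted in PBS with 0.5% NP-40 at 4°C. Values, from duplicates, describe thermal stability against control samples on a log2 fold-change scale.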

[2] = compound: NC(=O)c1cnc(N[C@@H]2CCCC[C@@H]2N)nc1Nc1cccc(-n2nccn2)c1
Method in brief: as §1

[3] = compound: NC1(c2ccc(-c3nc4ccn5c(=O)[nH]nc5c4cc3-c3ccccc3)cc2)CCC1
Method in brief: as §1

entinostat = compound: Nc1ccccc1NC(=O)c1ccc(CNC(=O)OCc2cccnc2)cc1 [entinostat]
Method in brief: as §1

vorinostat = compound: O=C(CCCCCCC(=O)Nc1ccccc1)NO [vorinostat]
Method in brief: as §1

citarinostat = compound: O=C(CCCCCCNC(=O)c1cnc(N(c2ccccc2)c2ccccc2Cl)nc1)NO [citarinostat]
Method in brief: as §1

silmitasertib = compound: O=C(O)c1ccc2c(c1)nc(Nc1cccc(Cl)c1)c1ccncc12 [silmitasertib]
Method in brief: as §1

[4] = compound: O=C1NC(=O)C(c2cnc3ccccn23)=C1c1cn2c3c(cc(F)cc13)CN(C(=O)N1CCCCC1)CC2
Method in brief: as §1

[5] = compound: c1cc(OCCN2CCCCC2)cc(-c2n[nH]c3ccc(-c4nnc[nH]4)cc23)c1
Method in brief: as §1

entospletinib = compound: c1cn2cc(-c3ccc4cn[nH]c4c3)nc(Nc3ccc(N4CCOCC4)cc3)c2n1 [entospletinib]
Method in brief: as §1

[6] = compound: NCC(=O)Nc1ccc(-n2nc(C(F)(F)F)cc2-c2ccc3c(ccc4ccccc43)c2)cc1
Method in brief: as §1

Sequence of UniProt Q86TN4 (Q86TN4 whole entry, looked up): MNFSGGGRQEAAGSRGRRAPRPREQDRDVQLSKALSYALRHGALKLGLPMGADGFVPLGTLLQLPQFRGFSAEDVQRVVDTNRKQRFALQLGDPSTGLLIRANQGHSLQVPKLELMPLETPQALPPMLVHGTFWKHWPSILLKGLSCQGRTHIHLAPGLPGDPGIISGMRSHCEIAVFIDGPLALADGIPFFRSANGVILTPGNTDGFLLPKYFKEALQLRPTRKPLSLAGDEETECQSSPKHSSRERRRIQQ
Sequence of UniProt Q7Z7N9 (Q7Z7N9 whole entry, looked up): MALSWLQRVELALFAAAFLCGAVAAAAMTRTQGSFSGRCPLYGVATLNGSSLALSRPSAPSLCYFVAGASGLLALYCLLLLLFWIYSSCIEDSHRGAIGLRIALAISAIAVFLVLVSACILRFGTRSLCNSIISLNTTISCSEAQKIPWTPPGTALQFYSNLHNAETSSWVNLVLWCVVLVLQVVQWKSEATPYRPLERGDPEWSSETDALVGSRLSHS
Sequence of UniProt Q5VZI3 (Q5VZI3 whole entry, looked up): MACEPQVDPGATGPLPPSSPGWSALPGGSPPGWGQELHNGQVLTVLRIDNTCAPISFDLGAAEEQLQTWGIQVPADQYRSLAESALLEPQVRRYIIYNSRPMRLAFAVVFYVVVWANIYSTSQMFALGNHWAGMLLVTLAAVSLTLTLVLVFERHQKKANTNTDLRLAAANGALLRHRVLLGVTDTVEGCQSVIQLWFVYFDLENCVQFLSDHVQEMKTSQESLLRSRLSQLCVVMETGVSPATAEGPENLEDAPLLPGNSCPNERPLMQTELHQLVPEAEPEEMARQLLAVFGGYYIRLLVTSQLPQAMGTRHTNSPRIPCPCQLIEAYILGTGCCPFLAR
Sequence of UniProt Q86XT9 (Q86XT9 whole entry, looked up): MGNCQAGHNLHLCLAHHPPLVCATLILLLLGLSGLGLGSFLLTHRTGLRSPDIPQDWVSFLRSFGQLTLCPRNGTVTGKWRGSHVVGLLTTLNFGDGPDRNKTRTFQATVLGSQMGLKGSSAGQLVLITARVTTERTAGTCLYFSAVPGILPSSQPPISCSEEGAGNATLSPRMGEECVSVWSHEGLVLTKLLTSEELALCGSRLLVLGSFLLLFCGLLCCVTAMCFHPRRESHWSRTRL

Target | log2 fold change [1] | log2 fold change [2] | log2 fold change [3] | log2 fold change (entinostat) | log2 fold change (vorinostat) | log2 fold change (citarinostat) | log2 fold change (silmitasertib) | log2 fold change [4] | log2 fold change [5] | log2 fold change (entospletinib) | log2 fold change [6]
TMEM179B (UniProt Q7Z7N9) | -0.235 | 0.079 | -0.255 | 0.04 | -0.156 | -0.019 | -0.043 | -0.173 | -0.112 | 0.098 | 
TRPT1 isoform 4 (UniProt Q86TN4) | 0.037 | 0.235 | 0 | 0.123 |  | 0.029 | 0.059 |  | -0.025 | 0.051 | 
WARS1 (UniProt G3V339) |  |  |  |  |  |  |  | -0.387 |  |  | 
TMEM268 isoform 3 (UniProt Q5VZI3) | 0.12 | 0.057 | -0.141 | 0.059 | 0.162 | 0.084 | -0.114 | 0.174 | -0.117 | -0.054 | 
TMEM219 (UniProt Q86XT9) | 0.079 | 0.033 |  | 0.052 | 0.389 (active) |  |  | -0.025 |  |  | 0.036

Reference: the supplement of paper PMC10849652
